Measurements from PubChem BioAssay (NCATS).
“And” between values parts separate entries of the source, which are not always exact repeats. Equal values may be shown once. Records with an inconclusive call do not appear. The source made the active and inactive calls. Unless noted, the call rests on the fitted dose curve; in most records, active means well fitted curve in the direction sought with a large enough effect; inconclusive means small, poorly fitted or top-dose-only effect, or another doubt; inactive means no such curve, though single readings can be large; an effect the other way counts as inactive or inconclusive.

How the values were obtained:
[1] = qHTS Assay for Identifying Gametocytocidal Compounds (AID 743244);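 further: on the % scale 0 is the no-effect control and ±100 the full control effect; actives lower the fluorescent signal which means gametocytes are killed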; settings: P. falciparum 3D7 stage III-V gametocytes, alamarBlue, 72 h; max response: stronger effect = lower value
How it was run: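 In this qHTS viability screen, late-stage 3D7 gametocytes are incubated with compound for 72 h, then with alamarBlue for 24 h; reduced resorufin fluorescence marks killing.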

[2] = High-throughput drug toxicity screening in the BPDCN cell line Gen2.2 (AID 1224824; call rule not given here;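 further: cells exposed to compounds for 48 h before reading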); settings: Gen2.2 BPDCN cells; at 45.8 µM (top of the series) unless noted
How it was run: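 Gen2.2 cells (500/well) in phenol red-free RPMI with 10% FBS were exposed to compounds for 48 h at 37 °C, 5% CO2. Viability was read by CellTiter-Glo luminescence and normalized to DMSO (100%) and 9.2 uM bortezomib (0%).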

[3] = High-throughput drug toxicity screening in the BPDCN cell line Cal-1 (AID 1224825; call rule not given here); settings: Cal-1 BPDCN cell viability, qHTS; at 45.8 µM (top of the series) unless noted
How it was run: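 Viability of the BPDCN line Cal-1 is measured as ATP-based luminescence (CellTiter-Glo) following 48 h incubation with compounds. Percent activity uses DMSO-treated wells as 100% and 9.2 uM bortezomib as 0%.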

[4] = qHTS assay for measurement of the activity of small molecule inhibitors on Zika virus induced Caspase-3 activity in human iPSC derived neural progenitor cells (hNPCs) (AID 1224857); further: % of control where 0% means no effect; nearly all actives have a fitted effect of over 65% in size
How it was run: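 In medium with heparin 2 ug/ml and cyclopamine 2 uM, hNPCs (350 cells/well) received compound for one hour and then Zika virus at 2 FFU/cell; caspase activity was measured by Caspase-Glo 3/7 luminescence 6 h post-infection.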

[5] = qHTS Screen of the MIPE 4.0 Collection Against Ewings Sarcoma (RDES) (AID 1259252); further: nearly all actives have a fitted effect of over 35% in size; further: potency means the concentration at half of the fitted maximal effect
How it was run: (§1)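 Here, cells in 5% FBS RPMI were exposed for two days (48 h) to compound dilutions added four hours after plating. ATP-based CellTiter-Glo luminescence measured viability, normalized to vehicle and no-cell blanks.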

[6] = qHTS Screen of the MIPE 4.0 Collection Against Ewings Sarcoma (TC71) (AID 1259253); further: nearly all actives have a fitted effect of over 40% in size; further: potency means the concentration at half of the fitted maximal effect
How it was run: as §1

[7] = qHTS Screen of the MIPE 4.0 Collection Against Ewings Sarcoma (EW8) (AID 1259255); further: nearly all actives have a fitted effect of over 35% in size; further: potency means the concentration at half of the fitted maximal effect;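 on viability: 100% = DMSO-treated cells and 0% = medium-only wells without cells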
How it was run: as §1

[8] = qHTS profiling for inhibitors of Plasmodium falciparum (3D7) proliferation (AID 743322; call rule not given here;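 further: infected erythrocytes exposed to compound for 72 h before lysis; 100% = DMSO vehicle wells and 0% = 0.29 µM artemisinin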); settings: P. falciparum 3D7 proliferation; at 28.7 µM (top of the series) unless noted
How it was run: (§2)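 Parasite DNA was quantified by SYBR Green I fluorescence (ex 485, em 535 nm) after overnight lysis in saponin/Triton buffer at room temperature. Cultures at 0.3% parasitemia and 2.5% hematocrit were first exposed to compound for 72 h at 37 C; signals were normalised to artemisinin (0.29 uM) and vehicle wells.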

[9] = qHTS profiling for inhibitors of Plasmodium falciparum (DD2) proliferation (AID 743323; call rule not given here); settings: lower = more inhibition; at 28.7 µM (top of the series) unless noted
How it was run: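 Parasite DNA quantified by SYBR Green fluorescence (ex 485, em 535 nm) after saponin/Triton lysis and overnight dark incubation. Cultures: 0.3% parasitemia, 2.5% hematocrit, 72 h, 37 C; data scaled between DMSO and 0.29 uM artemisinin.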

[10] = qHTS profiling for inhibitors of Plasmodium falciparum (HB3) proliferation (AID 743324); settings: Plasmodium falciparum HB3 blood-stage proliferation; at 28.7 µM (top of the series) unless noted;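 further: 100% = DMSO vehicle wells and 0% = artemisinin-treated control wells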
How it was run: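 SYBR Green fluorescence (485 ex/535 em) of lysed cultures, incubated overnight at room temperature in the dark, quantifies parasite DNA. Infected erythrocytes at 0.3% parasitemia and 2.5% hematocrit were exposed 72 h; values normalized to DMSO and 0.29 uM artemisinin controls.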

[11] = qHTS profiling of the MIPE4 collection as inhibitors of Plasmodium falciparum (3D7) proliferation (AID 743344; call rule not given here;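 further: scaled between DMSO vehicle wells and 0.29 µM artemisinin as full inhibition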); settings: P. falciparum 3D7 in erythrocytes, SYBR Green DNA fluorescence, 72 h; at 28.5 µM (top of the series) unless noted
How it was run: as §2

[12] = qHTS profiling of the MIPE4 collection as inhibitors of Plasmodium falciparum (DD2) proliferation (AID 743345; call rule not given here); settings: P. falciparum Dd2 in erythrocytes, SYBR Green DNA, 72 h; at 28.5 µM (top of the series) unless noted
How it was run: as §2

[13] = qHTS profiling of the MIPE4 collection as inhibitors of Plasmodium falciparum (HB3) proliferation (AID 743347; call rule not given here;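 further: plate controls were DMSO vehicle wells for no effect and artemisinin wells for full effect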); settings: P. falciparum HB3 in erythrocytes, SYBR Green DNA, 72 h; at 28.5 µM (top of the series) unless noted
How it was run: as §2

[14] = qHTS profiling of the MIPE4 collection as inhibitors of Plasmodium falciparum (DD2) proliferation (Rep 2) (AID 743346; call rule not given here); settings: P. falciparum Dd2 in erythrocytes, SYBR Green DNA, 72 h; at 28.5 µM (top of the series) unless noted
How it was run: as §2

[15] = qHTS assay for measurement of the activity of small molecule inhibitors on Zika virus induced Caspase-3 activity in human astrocytoma cells (AID 1224859);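 further: plate controls were ZIKV-infected untreated cells for no effect and uninfected cells for full effect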
How it was run: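 A cell-based luminescent caspase-3/7 assay used SNB-19 cells infected with ZIKV (2 FFU/cell) for 6 h following 1 h compound pretreatment.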

[16] = biological target: Hexokinase-4 (Homo sapiens) + Glucokinase regulatory protein (Homo sapiens) (UniProt P35557+Q14397); test: qHTS assay for inhibitors of recombinant human GCK-GKRP interaction: HTRF assay (AID 743207);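 further: 0% = DMSO with GCK present and -100% = DMSO wells lacking GCK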
Chain of Hexokinase-4 (Homo sapiens) + Glucokinase regulatory protein (Homo sapiens) (P35557 whole entry, looked up): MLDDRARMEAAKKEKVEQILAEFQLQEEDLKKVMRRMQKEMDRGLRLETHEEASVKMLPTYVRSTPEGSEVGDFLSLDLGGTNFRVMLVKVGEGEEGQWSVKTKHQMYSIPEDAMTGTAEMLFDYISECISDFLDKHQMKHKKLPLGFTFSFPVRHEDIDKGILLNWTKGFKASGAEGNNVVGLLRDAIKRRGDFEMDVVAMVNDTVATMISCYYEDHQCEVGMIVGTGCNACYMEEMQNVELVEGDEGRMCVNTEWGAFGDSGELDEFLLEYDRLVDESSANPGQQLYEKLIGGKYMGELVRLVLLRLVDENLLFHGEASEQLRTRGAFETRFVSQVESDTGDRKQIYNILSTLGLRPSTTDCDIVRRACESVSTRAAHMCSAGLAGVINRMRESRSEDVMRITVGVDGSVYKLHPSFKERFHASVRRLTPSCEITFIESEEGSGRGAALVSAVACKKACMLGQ
Chain of Hexokinase-4 (Homo sapiens) + Glucokinase regulatory protein (Homo sapiens) (Q14397 whole entry, looked up): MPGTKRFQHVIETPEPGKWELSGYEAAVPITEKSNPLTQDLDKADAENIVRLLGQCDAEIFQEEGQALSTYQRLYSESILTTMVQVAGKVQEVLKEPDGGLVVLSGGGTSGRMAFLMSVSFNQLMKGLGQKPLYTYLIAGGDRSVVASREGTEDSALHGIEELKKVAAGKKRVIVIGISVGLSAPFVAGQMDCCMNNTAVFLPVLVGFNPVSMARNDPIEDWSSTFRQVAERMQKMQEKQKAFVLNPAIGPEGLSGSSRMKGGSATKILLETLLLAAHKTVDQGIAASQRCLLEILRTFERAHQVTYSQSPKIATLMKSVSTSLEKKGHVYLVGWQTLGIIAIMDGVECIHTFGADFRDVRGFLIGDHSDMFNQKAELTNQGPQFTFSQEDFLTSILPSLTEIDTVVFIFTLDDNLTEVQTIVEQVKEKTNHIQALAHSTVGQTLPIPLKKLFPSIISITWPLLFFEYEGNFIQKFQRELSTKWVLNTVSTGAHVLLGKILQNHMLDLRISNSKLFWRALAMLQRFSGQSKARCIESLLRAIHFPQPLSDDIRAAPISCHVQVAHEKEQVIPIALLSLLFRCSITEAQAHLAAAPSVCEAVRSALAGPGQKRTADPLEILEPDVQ
How it was run: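 GST-GCK and FLAG-GKRP (5 nM each) were combined with 2 uM S6P in pH 7.1 Hepes/MgCl2/KCl/DTT buffer, then compound and anti-FLAG XL665/anti-GST K antibodies were added. After 60 min at room temperature, HTRF 665/615 nm emission was read.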

[17] = qHTS assay for cell viability of HEK293 cells (AID 743288); settings: ATP luminescence (CellTiter-Glo), 18 h; max response: stronger effect = lower value; further: on the % scale 0 is the no-effect control and ±100 the full control effect; nearly all actives have a fitted effect of over 50% in size
How it was run: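 After 18 h compound exposure at 37 C, parental HEK293 cells (2,000/well) are lysed with CellTiter-Glo and luminescence is read following 30 min at room temperature.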

[18] = qHTS assay for cell viability of the p53RE-bla HCT-116 cell line (AID 743292); further: on the % scale 0 is the no-effect control and ±100 the full control effect; nearly all actives have a fitted effect of over 55% in size
How it was run: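 Quantitative high-throughput format: compounds in DMSO were pinned onto p53RE-bla HCT-116 cells (4,000/well) and incubated 16 h at 37 C. Total intracellular ATP, read by CellTiter-Glo luminescence, reflects viable cell number.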

SMILES | max response [1] | cell viability, % of control (lower = more cytotoxic) [2] | viability (% of control) [3] | Potency [4] | Potency [5] | Potency [6] | Potency [7] | remaining parasite growth % (stronger effect = lower value) [8] | activity, percent of control [9] | remaining proliferation (% of control), lower = more inhibition [10] | parasite growth, % of DMSO control [11] | parasite growth remaining, % of DMSO control (lower = more inhibition) [12] | growth, % of control [13] | parasite growth, % of control (lower = inhibition) [14] | Potency [15] | outcome [16] | max response [17] | Potency [18]
CC[C@H](Nc1ncnc2nc[nH]c12)c1nc2cccc(F)c2c(=O)n1-c1ccccc1 | 14.6% (inactive) | 4.94% | 18.8% | inactive | 2.35 µM (active) | 2.96 µM (active) | 2.64 µM (active) |  |  |  |  |  |  |  |  |  |  | 
N#CC[C@H](C1CCCC1)n1cc(-c2ncnc3[nH]ccc23)cn1 | 2.34% (inactive) | 230% | 56.3% | inactive | 18.7 µM (active) | 20.9 µM (active) | 16.6 µM (active) | 57.9% | 48.8% | 18.5% | 21.5% | 64.4% | 40.5% |  |  |  |  | 
C[C@]1(c2nc3c(C(N)=O)cccc3[nH]2)CCCN1 |  | 50.9% | 88% | inactive |  | inactive | inactive | 93.1% | 87.4% | 94% | 88.7% | 94.9% | 88.5% |  |  |  |  | 
OCCC#Cc1nc(-c2ccc(F)cc2)c(-c2ccncc2)n1CCCc1ccccc1 |  | 98.7% | 18.4% | inactive |  |  |  | 1.18% | 8.27% | 7.5% | 15% | 21.2% | 7.31% | 15.5% | inactive |  |  | 
COc1ccccc1[C@H](c1cccc2ccccc12)[C@@](C)(C#N)C(=O)N1CCC(c2cccc(C(F)(F)F)c2)CC1 |  | 2.69% | 10.6% | inactive | 13.2 µM (active) | 10.5 µM (active) | 6.62 µM (active) | 1.65% | 1.44% | 0.956% | 5.47% | 8.96% | 6.38% | 9.97% |  |  |  | 
Oc1cccc(-c2nc(N3CCOCC3)c3oc4ncccc4c3n2)c1 | -13.9% (inactive) | 8.19% [at 92.2 µM] | 17.8% [at 92.2 µM] | inactive | 0.96 µM (active) | 0.152 µM (active) | 0.429 µM (active) | -0.106% | 2.54% | 1.45% | 6.68% [at 57.5 µM] | 8.08% [at 57.5 µM] | 5.67% [at 57.5 µM] | 21.1% [at 57.5 µM] |  |  |  | 
CC(C)(C)NCC(O)c1ccc(O)c(CO)c1 (configuration not stated) | 0.0655% (inactive) and 23.1% (inactive) | 76% | 113% | inactive | inactive | inactive | inactive |  |  |  |  |  |  |  |  |  |  | 
CCCCNc1cc(C(=O)O)cc(S(N)(=O)=O)c1Oc1ccccc1 | -3.91% (inactive) and 1.19% (inactive) | 596% |  | inactive | inactive | inactive | inactive |  |  |  | 87.9% | 99.3% | 84% | 102% | inactive | inactive |  | 
COc1ccc(-c2c(-c3ccc(O)cc3O)n[nH]c2C)cc1 | 3.95% (inactive) | 96.4% [at 92.2 µM] | 61.9% [at 92.2 µM] | inactive |  |  |  | 1.98% | 5.32% | 0.491% | 47% [at 57.5 µM] | 61.8% [at 57.5 µM] | 106% [at 57.5 µM] | 45.5% [at 57.5 µM] | inactive |  |  | 
Nc1ncnc2nc(-c3ccc(N4CCOCC4)nc3)cc(-c3cccc(Br)c3)c12 |  | 76% | 55.4% | inactive |  | 20.9 µM (active) | 33.2 µM (active) |  |  |  |  |  |  |  |  |  |  | 
CC(=O)Oc1ccccc1C(=O)O | -2.57% (inactive) and 13.2% (inactive) | 125% | 135% | inactive | 8.33 µM (active) | 18.7 µM (active) | 20.9 µM (active) |  |  |  | 93.6% | 90.5% | 94.6% | 90.6% |  | inactive | -2.25% (inactive) and -4.16% (inactive) and -2.23% (inactive) | inactive
COc1ccc(CCN2CCN(CCCc3ccccc3)CC2)cc1OC |  | 340% | 64.5% | inactive | inactive |  |  | 9.47% | 65.7% |  | 28.6% | 95.6% | 21.1% | 30% |  |  |  | 
COc1ccc([C@@H]2CC(=O)c3c(O)cc(O[C@@H]4O[C@H](CO[C@@H]5O[C@@H](C)[C@H](O)[C@@H](O)[C@@H]5O)[C@@H](O)[C@H](O)[C@@H]4O)cc3O2)cc1O |  | 52.6% and 176% | 54.1% and 116% | inactive |  |  | inactive |  |  |  | 83.3% and 61.8% | 90.3% and 85.6% | 92% and 93.5% | 120% and 81.3% | inactive |  |  | 
CCCc1nc2c(C)cc(-c3nc4ccccc4n3C)cc2n1Cc1ccc(-c2ccccc2C(=O)O)cc1 |  | 126% | 103% | inactive |  |  |  | 103% | 94% | 66.6% | 6.42% | 16.2% | 7.75% | 21.8% | inactive |  |  | 
C#Cc1cccc(Nc2ncnc3cc(OCCOC)c(OCCOC)cc23)c1 | 10.7% (inactive) and -0.582% (inactive) | 24.7% |  | inactive | 4.18 µM (active) | 14.8 µM (active) | 23.5 µM (active) | 12.2% | 27.9% | 6.23% | 24.3% | 50.4% | 4.75% | 43.1% | inactive |  |  | 
Cc1ccnc(NS(=O)(=O)c2ccc(NC(=O)Nc3ccc(S(=O)(=O)Nc4nccc(C)n4)cc3)cc2)n1 |  | 75.2% |  | inactive |  |  |  | 12% | 27.4% | 3.95% | 15.7% | 70.2% | 9.87% |  | inactive |  |  | 
